Results published in PubChem BioAssay (Tox21).
Inconclusive results are not listed. A call without a number means that no potency is given here. Active and inactive are the calls of the source. The call rests on the fitted dose curve.

Target: D(2) dopamine receptor (Homo sapiens) (UniProt P14416)
Experiment: Dopamine D2 receptor (DRD2) small molecule agonists, cell-based qHTS assay (AID 1963594); further: nearly all actives have a fitted effect of over 35% in size
Conditions: HEK293-DRD2 cAMP HTRF, agonist mode, 30 min; series mostly up to 92.4 µM
Excerpt: National Center for Advancing Translational Sciences [NCATS]
Division of Preclinical Innovation [DPI]
U.S. Environmental Protection Agency [EPA]
National Institutes of Environmental Health Sciences [NIEHS]
National Toxicology Program [NTP]
U.S. Food and Drug Administration [FDA]
DRD2 is the D2 subtype of the dopamine receptor, which is coupled to Gi subtype of G protein-coupled receptor. This G protein-coupled receptor inhibits adenylyl cyclase activity. The DRD2-HEK293 cell line stably expressing D2 dopamine receptor can be used for screening agonists and antagonists of interactions between D2 and its ligands. The Hek293-DRD2 cAMP assay is based on HTRF technology. It measures changes of cAMP accumulation in response to Gi coupled GPCR activation or inhibition.
Tox21 Assay Protocol Summary:
DRD2-Hek293 cells were dispensed at 600 cells/3uL/well in 1536-well white plates using a Multidrop Dispenser. After the assay plates were incubated at a 37 C/5% CO2 incubator for 24 h, 1 uL of Ro20-1724 at final concentration of 0.1 mM was transferred to the assay plate by a Flying Reagent Dispenser. Following Ro20-1724 addition, 23 nL of compound dissolved in DMSO, positive controls or DMSO only was added to the assay plates via Wako pintool station. The assay plates were incubated at room temperature for 10 min. Next, 1 uL of NKH477 at 200nM was added into the plates. After the assay plates were incubated at room temperature for an additional 30 min, 2.5 ul/well of cAMP-d2 and 2.5 ul/well of anti-cAMP-cryptate were added respectively into the assay plates using a Flying Reagent Dispenser. The plates were incubated at room temperature for 1 h. The fluorescence intensity in the plates was measured at 340 nm excitation and 665 & 620 nm emission by an Envision plate reader.

Chain of D(2) dopamine receptor (Homo sapiens) (P14416 whole entry, looked up): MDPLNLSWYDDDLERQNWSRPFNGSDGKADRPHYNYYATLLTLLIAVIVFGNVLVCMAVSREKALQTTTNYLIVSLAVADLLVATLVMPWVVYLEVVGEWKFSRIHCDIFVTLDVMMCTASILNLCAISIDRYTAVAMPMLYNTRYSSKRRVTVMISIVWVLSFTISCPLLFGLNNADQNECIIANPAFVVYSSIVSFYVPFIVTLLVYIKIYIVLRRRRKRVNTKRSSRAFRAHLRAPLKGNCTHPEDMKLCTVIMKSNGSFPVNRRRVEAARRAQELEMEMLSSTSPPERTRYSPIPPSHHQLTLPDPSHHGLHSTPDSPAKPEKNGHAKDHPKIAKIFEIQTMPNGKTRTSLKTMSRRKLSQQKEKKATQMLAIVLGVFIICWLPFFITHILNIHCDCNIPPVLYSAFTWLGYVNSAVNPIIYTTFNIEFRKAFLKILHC

| Compound | Potency |
| --- | --- |
| O=C1CC(c2ccc(Cl)cc2)CC(=O)N1 | inactive |
| SCCSCCS | inactive |
| N=C(N=C(N)N)N1CCOCC1 | inactive |
| Cn1cnc2c1c(=O)[nH]c(=O)n2C | inactive |
| O=[N+]([O-])c1ccc2c(c1)Cc1ccccc1-2 | inactive |
| O=c1n(CCCN2CCN(c3cccc(Cl)c3)CC2)nc2ccccn12 | inactive |
| Cn1cc(S(C)=O)c(=O)c2ccc(F)cc21 (stereo not given) | inactive |
| OCC(CO)(CO)CO | inactive |
| CC/C=C\CCOC(=O)CC | inactive |
| O=C1NCCN1CCO | inactive |
| O=C1CC[C@H](C(=O)N2CCCCC2)N1 | inactive |
| O=S(=O)(O)c1cc(O)c(O)c(S(=O)(=O)O)c1 | inactive |
| Cc1cc(C)cc(N)c1 | inactive |
| O=C1OC(CN2CCOCC2)CN1/N=C/c1ccc([N+](=O)[O-])o1 (stereo not given) | inactive |
| CC(=O)O[C@@H]1C[C@@H]2CC[C@@]1(C)C2(C)C | inactive |
| CCCCNc1ccccc1 | inactive |
| CC(=O)OCC1=C(C(=O)O)N2C(=O)[C@@H](NC(=O)Cc3cccs3)[C@H]2SC1 | inactive |
| COC(=O)c1c(Cl)c(Cl)c(C(=O)OC)c(Cl)c1Cl | inactive |
| Nc1ccc(N=Nc2ccccc2)c(N)n1 | inactive |
| CC1=NN(c2ccc(S(=O)(=O)O)cc2)C(=O)C1 | inactive |

| Compound | Potency |
| --- | --- |
| CC1=C(O)C(=O)OC1C (stereo not given) | inactive |
| CCCCCCCOC(=O)c1ccccc1C(=O)OCCCCCCC | inactive |
| CCCCCCCC(=O)N(C)C | inactive |
| Fc1c(F)c(F)c(Br)c(F)c1F | inactive |
| Cc1[nH]cnc1-c1ccc(Cl)cc1 | inactive |
| CC/C=C\CCOC(=O)CCCCC | inactive |
| CC[C@]12CCCN3CCc4c(n(c5ccccc45)[C@@](O)(C(=O)OC)C1)[C@@H]32 | inactive |
| OCc1ccccc1 | inactive |
| CC(C)CCCCOC(=O)c1ccccc1C(=O)OCCCCC(C)C | inactive |
| O=S(=O)(O)c1cccc2ccccc12 | inactive |
| O=C1CC2(CCCC2)CC(=O)N1CCCCN1CCN(c2ncccn2)CC1 | inactive |
| COc1cccc(OC)c1C(=O)N[C@@H]1C(=O)N2[C@@H]1SC(C)(C)[C@@H]2C(=O)O | inactive |
| Nc1cccc(N)n1 | inactive |
| O=C(Oc1ccccc1)c1ccc(O)cc1 | inactive |
| C1=C\CC/C=C\CC/C=C\CC/1 | inactive |
| N#CC1(O)CCCCC1 | inactive |
| O=[N+]([O-])c1ccc(CCO)cc1 | inactive |
| CCCCCCC1(C)CCC(=O)O1 (stereo not given) | inactive |
| C/C=C/C(=O)CCCC | inactive |
| C1CCCNCCC1 | inactive |
